# This is a sample that favours compounds with a hit; in the whole collection about 7.4% have one here.
# Rab9 promoter act: activators of Rab9 promoter; 320,000 tested, 2.8% active; Huh7 Rab9 promoter-luciferase reporter, luminescence, 24 h; Potency, µM (highest dose often 9.22 µM), for the others: top-dose activation, negative = inhibition, actives largely listed as activators; note: % of control where 0% means no effect; nearly all actives have a fitted effect of over 60% in size
#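 Stable Rab9-luc Huh7, 1500 cells/well, 2 h settle; cmpd in DMSO, 24 h, 37 °C/5% CO2; luciferase reagent 10 min RT; luminescence.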
# FLuc modulator: counter-screen for miR-21 project: firefly luciferase inhibitors or activators; AID 588342; Potency, µM (titrated, usually from 57.5 µM), inactives show at the top dose activity change, negative = inhibition, most hits filed as inhibitors; purified FLuc, Km substrates, luminescence inhibition; P08659; 360,000 tested, 6.9% active;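 note: plate controls were vehicle for no effect and reference inhibitor for full effect; nearly all actives have a fitted effect of over 55% in size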
# Target sequence (P08659 whole entry, looked up): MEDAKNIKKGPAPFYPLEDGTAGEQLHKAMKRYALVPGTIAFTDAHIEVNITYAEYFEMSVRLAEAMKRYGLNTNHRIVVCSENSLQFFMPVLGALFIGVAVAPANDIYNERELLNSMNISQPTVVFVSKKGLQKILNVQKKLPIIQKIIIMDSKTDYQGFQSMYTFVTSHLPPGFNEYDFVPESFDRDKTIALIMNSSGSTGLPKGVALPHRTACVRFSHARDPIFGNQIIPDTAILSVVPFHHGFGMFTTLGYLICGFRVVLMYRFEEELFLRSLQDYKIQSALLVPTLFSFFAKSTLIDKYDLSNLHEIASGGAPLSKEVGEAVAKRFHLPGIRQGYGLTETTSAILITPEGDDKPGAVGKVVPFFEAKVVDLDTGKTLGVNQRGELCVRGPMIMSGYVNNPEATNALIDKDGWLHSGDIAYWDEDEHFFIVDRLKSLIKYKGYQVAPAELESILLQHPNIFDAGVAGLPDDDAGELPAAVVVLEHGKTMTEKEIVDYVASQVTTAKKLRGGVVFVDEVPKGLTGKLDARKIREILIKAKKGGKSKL
#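 Purified P. pyralis luciferase, 10 nM final, with Km-level 10 uM D-luciferin and 10 uM ATP in 50 mM Tris acetate pH 7.5, 10 mM Mg acetate, 0.01% Tween-20, 0.05% BSA; 6-point qHTS titration about 60 µM downward; luminescence read.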
# SMN2 splice up: SMN2 splice variant enhancement | 210,000 tested, 2.8% active | Potency, µM (series often up to 46.1 µM), without a hit: at the top dose activity change, positive = activation, hits mostly activators | HEK293 SMN2-luciferase splicing reporter, luminescence, 30-36 h; note: % of control where 0% means no effect; nearly all actives have a fitted effect of over 55% in size
#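 qHTS luciferase splicing reporter: luminescence rises when SMN2 exon 7 is included in transfected HEK293 cells. Compound exposure lasted 30-36 h at 37C, with 4.5 mM final sodium butyrate as control, followed by a ONE-Glo read.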
# NPC1 prom act: NPC1 promoter activation; Huh7 NPC1 promoter luciferase reporter, 24 h; Potency, µM (highest dose often 9.22 µM), for inactives: at the top dose activation, hits mostly activators; 320,000 tested, 2.4% active; AID 485313; note: % of control where 0% means no effect; nearly all actives have a fitted effect of over 60% in size
#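 Luminescence from an NPC1 promoter-driven luciferase reporter in stably transfected Huh7 cells was measured after 24 h compound treatment at 37 °C, followed by 10 min ambient incubation with luciferase detection reagent.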
# ELG1 genotox: induces genotoxicity in HEK293T cells with luciferase-tagged ELG1. HEK293T ELG1-luciferase reporter, luminescence, 16 h. Potency, µM (highest dose often 46 µM), for the others: at the highest dose activity change, positive = activation, hits mostly activators. 330,000 tested, 1.3% active; note: % of control where 0% means no effect; nearly all actives have a fitted effect of over 60% in size
#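 Step 1: seed 2,000 HEK293T ELG1-luciferase cells per well. Step 2: add compound or DMSO, incubate 16 hr at 37 °C. Step 3: ONE-Glo, 30 min at room temperature, read luminescence.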
# Numbers without * were called inactive; ? = inconclusive; . = no result given; [ ] = another dose, or the depositor's remark. Calls come from the whole dose curve; as a rule, active = well fitted curve in the direction sought with a large enough effect; inconclusive = small, poorly fitted or top-dose-only effect, or another doubt; inactive = no such curve, though single readings can be large; an effect the other way counts as inactive or inconclusive. Potency is the fitted concentration of half-maximal effect.
SMILES,Rab9 promoter act,FLuc modulator,SMN2 splice up,NPC1 prom act,ELG1 genotox
Cc1ccc(-n2cc(CN3CCN(C(=O)c4ncn[nH]4)CC3)c(-c3ccc(F)cc3)n2)cc1,-1.8%,9.53µM*,.,0.2%,-9.4%
Cc1ccc(NC(=O)c2ccc(NS(=O)(=O)c3cccc4cccnc34)cc2)cc1,-3.4%[1.84 µM],16.9µM*,.,-3.6%,-1.9%
O=C(c1cnccn1)N1CCC[C@@]2(CCN(C(c3ccccc3)c3ccccc3)C2)C1,.,.,-13.4%,.,.
Cc1ccn2cc(CSc3ccccc3N)nc2c1,0.631µM*,10.7µM*,?,2.24µM*,?
O=C(Nc1ccccc1)N1CCC2(CC1)CCN(C(=O)c1ccncc1)CC2,.,.,4.6%,.,.
CCOc1ccc(-n2c(SCc3ccc(C(=O)OC)o3)nc3c([nH]c4ccccc43)c2=O)cc1,.,1.0%,.,.,.
CCOC(=O)C1CCCN(C(=O)c2cc(Nc3ccc(OC)cc3)nc3ccccc23)C1 (configuration not stated),.,15.1µM*,-5.2%,.,.
Cc1ccc(-c2cc(C(=O)Nc3ccccn3)c3ccccc3n2)o1,2.6%,10.7µM*,2.9%,-0.9%,-12.5%
O=C(Nc1ccc(NC(=O)c2ccc(Cl)cc2Cl)cc1)c1ccc2c(c1)OCO2,0.1%,0.1%,.,-3.1%,1.4%
Cc1ccc(/C=N/Nc2nnc(Cl)c3ccccc23)cc1,?,0.601µM*,4.47µM*,?,2.31µM*
O=C(c1ccc(-c2nnc(-c3ccccc3)o2)cc1)N1CCCCCC1,0.562µM*,4.78µM*,.,1.41µM*,?
CN1CCN(c2ccc(NC(=O)c3ccc(Br)o3)cc2)CC1,?,12µM*,.,1.58µM*,16.4µM*
COc1ccc2cc(CCOC3CCCCO3)ncc2c1 (configuration not stated),0.501µM*,2.69µM*,.,0.316µM*,?
COc1cccc(C(=O)NCC(=O)OCc2ccc(F)cc2Cl)c1,-6.8%,16.9µM*,-2.3%,0.4%,0.9%
Cc1c(N=Nc2ccc(O)cc2)c(=O)n(-c2ccccc2)n1C,5.8%,-12.4%,15.7%,10.5%,8.5%
COc1ccccc1NC(=O)Nc1ccc(C)cn1,7.4%,?,.,20.8%,6.3%
O=C(Nc1ccc(N2CCCCC2)c(Cl)c1)c1ccc(N2CCOCC2)c([N+](=O)[O-])c1,-3.7%,?,-31.4%,-3.0%,-9.2%
CC(C)Cc1nnc(NC(=O)CC(=O)Nc2ccccc2C(=O)O)s1,7.0%,15.1µM*,-10.5%,11.6%,7.8%
Cn1c(/N=C/c2c[nH]c3ccccc23)nc2ccccc21,4.9%,0.135µM*,.,0.4%,-2.4%
COc1ccccc1/C=N/NC(=O)CNC(=O)c1ccccc1,-0.9%,?,.,3.6%,-3.0%
CCc1ccc(OCC(=O)NC(=S)Nc2ccc(F)cc2)c(Br)c1,-2.3%,?,-16.3%,0.1%,12.4%
CC(=O)Nc1cccc(C(=O)/C=C/c2ccc(/C=C/C(=O)c3cccc(NC(C)=O)c3)cc2)c1,-33.8%,0.0%,-68.3%,-31.0%,-16.9%
Cc1cc2c(c(=O)o1)C1O[C@](c3ccsc3)(Cc3ccccc31)O2,-10.6%[1.84 µM],4.2%[11.5 µM],.,1.3%[1.84 µM],.
CCOC(=O)N1CCc2c(sc(NC(=O)C3=COCCO3)c2C(N)=O)C1,9.3%,10.7µM*,.,-3.4%,1.5%
CCOc1ccc(/C=C/C(=O)NCc2ccccc2)cc1,-2.4%,15.1µM*,6.0%,1.9%,7.5%
SMILES,Rab9 promoter act,FLuc modulator,SMN2 splice up,NPC1 prom act,ELG1 genotox
CCNC(=O)CCSc1nnc(-c2ccc(O)cc2)o1,.,-17.3%,2.0%,.,.
O=C(NCc1ccccc1)C1CCN(S(=O)(=O)Cc2ccccc2)CC1,.,-4.9%,.,.,.
O=C(Nc1cccc(F)c1)NC1CCCCC1,?,23.9µM*,17.8µM*,?,?
CN(C)S(=O)(=O)c1ccc(C(=O)Nc2ccccc2F)cc1,1.5%,-8.1%,10.9%,6.4%,3.6%
Cc1ccc(NC(=O)c2ccc3nc[nH]c3c2)cc1C,1.78µM*,9.53µM*,11.2µM*,2.82µM*,?
CC(C#Cc1ccc2c(c1)COc1c3ccccc3nn1-2)OC(C)(C)C (configuration not stated),?,10.7µM*,.,?,12.4%
CCOc1ccc(-n2nc(CO)c(C(=O)NCc3cccs3)n2)cc1,.,19µM*,-10.4%,.,.
COc1ccc(OC)c(NC(=O)Cc2coc3ccc(C(C)C)cc23)c1,.,-13.2%,-8.1%,.,.
O=C(c1ccncc1)c1ccc(NC(=O)c2cccs2)cc1,18.3%,?,-32.6%,7.1%,-5.1%
O=C(c1ccccc1Cl)N1CCN(CCc2ccccn2)CC1,.,-4.2%,.,.,.
CC(=O)N/C(N)=N/c1nc2cc(C)ccc2o1,0.794µM*,5.36µM*,.,1.41µM*,9.2µM*
COc1ccc(N=CC2=C(O)c3ccccc3C2=O)c(OC)c1,0.708µM*,0.0757µM*,-60.3%,?,0.0651µM*
COCn1c(-c2ccc(OC)c(OC)c2)nc2ccccc21,3.55µM*,10.7µM*,20.2%,?,?
COc1cccc(NC(=O)CNC(=O)c2ccccc2)c1,24.7%,-21.1%,22.1%,18.5%,?
COC(=O)c1sccc1NC(=O)c1ccncc1,1.6%,-1.4%,-7.2%,4.9%,7.4%
Nc1nonc1C(=O)NCCNCc1ccc(Cl)c(Cl)c1,.,3.8%,-15.2%,.,.
O=C(CN1CCN(Cc2ccccc2Cl)C1=O)NCc1ccccc1Cl,.,-14.8%,-4.1%,.,.
O=C(Nc1ccc2c(c1)OCO2)OCc1ccccc1,1.26µM*,6.01µM*,20µM*,1.58µM*,?
O=C(c1cc(C(F)(F)F)cc(C(F)(F)F)c1)N1CCC2(CC1)CN(c1ccccn1)C2,.,.,-70.7%,.,.
CC(=O)Oc1cc2c(c(C)c1OC(C)=O)CC=C1[C@]3(C)CC[C@]4(C)CC[C@@](C)(C(=O)O)CC4[C@]3(C)CC[C@]12C (some centres not stated),.,.,-82.4%,.,.
COc1ccc(NC(=O)c2cc(-c3ccc4c(c3)OCO4)on2)cc1,-2.0%,-8.0%,.,-1.3%,2.8%
CCOc1ccc(OCc2cccc(C(=O)N3CCOCC3)c2)cc1,0.0891µM*,0.301µM*,0.355µM*,0.0891µM*,0.13µM*
CCOC(=O)C1CCN(C(=O)CNC(=O)c2nn(-c3ccc(OC)c(OC)c3)c(=O)c3ccccc23)CC1,16.7%,4.78µM*,.,13.0%,-1.5%
CCOC(=O)c1c(C)oc2ccc(O)c(CN(C)C)c12,-0.9%,-2.7%,-4.7%,-5.4%,-18.7%
CC1Cc2ccccc2N1c1ncnc2nc[nH]c12 (configuration not stated),13.3%,21.3µM*,28.6%,21.8%,1.6%
SMILES,Rab9 promoter act,FLuc modulator,SMN2 splice up,NPC1 prom act,ELG1 genotox
O=C(Nc1nnc(-c2ccc3c(c2)OCCO3)o1)C1CCCCC1,2.51µM*,?,?,3.55µM*,?
Cc1nc(-c2ccc(C(=O)NCCO)cc2)cs1,25.2%,?,-7.8%,3.0%,?
Cc1ccccc1-c1nc(-c2ccc(NC(=O)c3cccs3)cc2)no1,3.98µM*,13.5µM*,-7.8%,?,2.2%
CC(=O)NCCc1nc2cc(NC(=O)c3ccc([N+](=O)[O-])cc3)ccc2n1C,?,15.1µM*,.,?,10.8%
O=c1nc2sc3ccccc3n2c(=O)n1-c1ccc(Cl)c(Cl)c1,.,-4.0%,1.5%,.,.
Cc1cnc(NC(=O)COc2ccccc2)s1,2.24µM*,10.7µM*,11.2µM*,2µM*,?
